The assay can be described thus: RPMI8226 myeloma cell viability, profiling panel, resazurin fluorescence, basal, 24 h, PK04 Diversity Set (AID 1180).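 Also: RPMI8826 multiple myeloma cell line at 5000 cells per well; test concentration not given here.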 As to conditions: higher = more signal.
`C=C(/C(=C/C[C@H](OC(C)=O)c1ccc(CO)o1)c1cc(C(=O)OC)ccc1OC)C(C)C` registered a z-score of -1.34.
As for `COC(=O)[C@@]1(Cc2ccccc2)N=C(c2ccc(OCCCO)cc2)O[C@H]1c1ccccc1`, the figure is -2.43.
The result for `CC(C)C[C@@H]1NC(=O)[C@@H]2C[C@H](C(=O)NCc3ccc(F)cc3)[C@H](c3cccc(OCCO)c3)N2C1=O` reads 0.919; that for `O=C1c2ccccc2[C@](Cc2ccccc2I)(C(=O)NCCN2CCOCC2)[C@H](c2ccc(CO)cc2)N1C1CCCCC1`, -0.954.
The result for `O=C1c2ccccc2[C@](Cc2ccccc2I)(C(=O)NCCN2CCOCC2)[C@H](c2ccc(CO)cc2)N1Cc1ccccc1Cl` reads 0.304; that for `CC(C)C(=C=CC[C@@H](O)c1ccc(OCCO)cc1)C[C@@H](O)COCc1ccccc1`, 1.55; that for `COC(=O)[C@]1(CCC(=O)OC(C)(C)C)N=C(c2ccc(OCCCO)cc2)O[C@@H]1c1ccccc1CN=[N+]=[N-]`, -4.68.
Compound `NC(=O)NCC#Cc1ccc2c(c1)[C@]1(C(=O)N2)[C@H](c2ccccc2OCCO)N2[C@H](c3ccccc3)[C@H](c3ccccc3)OC(=O)[C@H]2[C@@H]1C(=O)Nc1nc2ccccc2s1` gave a z-score of 0.744.
`C=CCC(OC(C)=O)[C@@H]1[C@@H](N(Cc2ccc(-c3ccccc3)cc2)C(=O)Cc2ccc(OC)cc2)c2cc(OCCCO)ccc2N1C(=O)Cc1ccc2ccccc2c1` (stereo partly drawn) showed a z-score of -0.798.
On to `C=C(CCCC)C(=O)CC[C@@H](OC(=O)c1ccccc1-c1ccccc1C(=O)O)c1ccc(OCCO)cc1`, for which the z-score worked out at 0.692.
The result for `CCCC[C@@H]1C[C@H]1[C@@H](NC(=O)c1ccco1)c1ccccc1C(F)(F)F` reads -0.594; that for `CCOC(=O)C[C@H]1[C@H](OC(=O)c2cc3ccccc3oc2=O)[C@@H](NC(=O)c2ccccc2)c2cc(OCCCO)ccc2N1C(=O)c1ccc2ccccc2n1`, -1.16; that for `CCN(CC)c1ccc(N2CC=CC34O[C@@H]5C=CCCOC(=O)C5[C@H]3C(=O)N(CCCCCCO)[C@@H]4C2=O)cc1` (stereo partly drawn), 1.04.
The compound `COC(=O)[C@@]1(Cc2ccccc2)[C@H]2c3cc(C(=O)N(C)C)n(Cc4ccsc4Br)c3C[C@H]2CN1C(=O)c1ccccc1` returned a z-score of -3.12.
The result for `COCCOC(=O)N1C(=O)[C@@]2(c3ccccc31)[C@H](c1ccccc1OCCO)N1[C@H](c3ccccc3)[C@H](c3ccccc3)OC(=O)[C@H]1[C@@H]2C(=O)N1CCN(c2ncccn2)CC1` reads -0.862; that for `O[C@@H](Cc1ccccc1)[C@H]1C2C=CCCC=C2CN1Cc1cccc(Cl)c1` (stereo partly drawn), -0.0704; that for `COc1cc2c(cc1OC)CN(C(=O)[C@@H]1[C@H]3C(=O)O[C@H](c4ccccc4)[C@H](c4ccccc4)N3[C@H](c3ccccc3OCCO)[C@@]13C(=O)Nc1ccc(C#CCCO)cc13)CC2`, 0.43.
As to `Cc1ccc(S[C@]2(C(=O)O)CC(=O)N(C(C)C)[C@@H]2c2ccc(CO)cc2I)cc1`, the z-score was -1.58.
As for `O=C1O[C@H](c2ccccc2)[C@H](c2ccccc2)N2[C@H]1[C@@H](C(=O)N1CCCCCCC1)[C@]1(C(=O)Nc3ccc(C#CCCO)cc31)[C@H]2c1ccccc1OCCO`, the figure is -2.97; as for `C=CCNC(=O)[C@@H]1[C@H]2C(=O)O[C@H](c3ccccc3)[C@H](c3ccccc3)N2[C@H](c2ccc(O)cc2)[C@@]12C(=O)N(C(=O)OCCOC)c1ccc(C#CCNC(N)=O)cc12`, 0.302.
As for `O=C(c1ccccc1)N1C(=O)[C@@]2(Cc3ccccc31)N=C(c1ccc(OCCCO)cc1)O[C@H]2c1ccccc1`, the figure is -3.43; as for `C=C(/C(=C/C[C@H](OC(C)=O)c1ccccc1OCCO)c1cnc2ccccc2c1)C(C)C`, -0.817; as for `CC(C)C(CO)N1C(=O)[C@@H]2C3C(=O)OCCC/C=C\[C@H]3OC23C=CCN(CCN2CCOCC2)C(=O)[C@@H]13` (stereo partly drawn), -0.586.
The compound `CCCC[C@H]1OB(O)C[C@H]2C1=C(COC)C[C@H]1C(=O)N(C)C(=O)[C@H]12` registered a z-score of -0.45.
In the case of `COC(=O)[C@@]1(Cc2ccc(F)cc2)[C@H]2c3cc(C(=O)N(C)C)n(Cc4ccc(Cl)c(C(F)(F)F)c4)c3C[C@H]2CN1C(=O)c1ccccc1`, the z-score is -3.26.
As for `COc1ccc(CCNC(=O)[C@@]2(Sc3ccc(C)cc3)CC(=O)N(C3Cc4ccccc4C3)[C@@H]2c2ccc(CO)cc2I)cc1`, the figure is -1.43; as for `CCCC[C@H]1OB(O)C[C@H]2C1=C(COC)Cn1c(=O)n(-c3ccccc3)c(=O)n12`, -0.214; as for `CN(C)CCCCCCNC(=O)[C@@H]1C[C@@H]2C(=O)N[C@@H](Cc3ccccc3)C(=O)N2[C@@H]1c1ccc(O)cc1`, -0.974.
